# Assay results reported in PubChem BioAssay (NCI).
# This is part of a sample that, as a whole, favours compounds with a hit. Of some 83,000 tested, about 20% had one in any assay.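 The test compound was applied at a single concentration to cells in 96-well plates for 48 hours, and percent growth was recorded.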 A number with no mark means an inactive call. Activity calls are given as the source filed them. How the source made its calls: active means growth percent below 10; inactive means the rest.
# Tests used:
# Assay in all cases: NCI-60 one-dose screen, 48 h (100 = growth as untreated, 0 = no growth, -100 = all killed)
# Conditions in all cases: 10 µM unless noted
# NCI-H23 lung = system: NCI-H23 lung
# NCI-H226 lung = system: NCI-H226 lung
# NCI-H322M lung = system: NCI-H322M lung
# HOP-62 NSCLC = system: HOP-62 NSCLC
# NCI-H460 lung = system: NCI-H460 lung
# HOP-92 NSCLC = system: HOP-92 NSCLC
# NCI-H522 lung = system: NCI-H522 lung
# A549/ATCC NSCLC = system: A549/ATCC NSCLC
# 786-0 renal = system: 786-0 renal
# COLO 205 colon = system: COLO 205 colon
# DU-145 prostate = system: DU-145 prostate
# K-562 leukemia = system: K-562 leukemia
# MALME-3M melanoma = system: MALME-3M melanoma
# MDA-MB-231 breast = system: MDA-MB-231 breast
# RXF 393 renal = system: RXF 393 renal
# SF-268 CNS = system: SF-268 CNS
# SF-295 CNS = system: SF-295 CNS
# SF-539 CNS = system: SF-539 CNS
# UACC-257 melanoma = system: UACC-257 melanoma
# M14 melanoma = system: M14 melanoma
SMILES,growth (NCI-H23 lung),growth (NCI-H226 lung),growth (NCI-H322M lung),growth (HOP-62 NSCLC),growth (NCI-H460 lung),growth (HOP-92 NSCLC),growth (NCI-H522 lung),growth (A549/ATCC NSCLC),growth (786-0 renal),growth (COLO 205 colon),growth (DU-145 prostate),growth (K-562 leukemia),growth (MALME-3M melanoma),growth (MDA-MB-231 breast),growth (RXF 393 renal),growth (SF-268 CNS),growth (SF-295 CNS),growth (SF-539 CNS),growth (UACC-257 melanoma),growth (M14 melanoma)
COc1cccc(-c2nc(-c3ccc(NC(=O)c4ccccc4)cc3)[nH]c2-c2ccnc(Br)c2)c1,27.9%,47%,41.2%,4.28% (active),19.1%,50.2%,16.2%,39.3%,-10.4% (active),16.7%,62.2%,2.4% (active),28.7%,34.2%,-44.3% (active),51.4%,-62.5% (active),-5.94% (active),49.4%,29.6%
COc1cccc(Oc2ccccc2NC(=O)CNC(=O)c2cccc3ccccc23)c1,31.6% [5 µM],53.7% [5 µM],32.6% [5 µM],35.3% [5 µM],6.08% [5 µM] (active),31.6% [5 µM],-10.3% [5 µM] (active),26.8% [5 µM],28.4% [5 µM],-13.5% [5 µM] (active),5.14% [5 µM] (active),11.8% [5 µM],51.3% [5 µM],7.29% [5 µM] (active),52.4% [5 µM],34.6% [5 µM],14.6% [5 µM],-7.85% [5 µM] (active),83.6% [5 µM],-6.36% [5 µM] (active)
c1cc(NCCc2ccncc2)nc(-n2cnc3ccccc32)c1,95.3%,76.6%,81.4%,90.7%,79%,93%,78.8%,78.8%,92%,123%,85.7%,88.6%,103%,98.2%,82.7%,82.3%,105%,90.3%,93.8%,94%
C=C1C(=O)O[C@H]2[C@H]1CC/C(COC(=O)C(C)c1ccc(CC(C)C)cc1)=C\CC[C@@]1(C)O[C@@H]21 (stereo not given in full),25.8%,83.6%,97.9%,84.7%,37.9%,-26.8% (active),-63.8% (active),75.1%,-93.4% (active),-10.1% (active),47.2%,-4.97% (active),-25.6% (active),-58% (active),-50.1% (active),33.8%,83.1%,22.1%,47.9%,16.1%
C[N+]1=C(/C=C/c2ccc(O)c3ncccc23)C(C)(C)c2ccccc21,80.1%,15%,97.4%,30%,32.8%,87.1%,51.9%,17.9%,66.7%,35.7%,85.2%,16.5%,115%,64.6%,32.5%,81.8%,72.9%,25.9%,85.3%,67.5%
O=c1ccn(Cc2cn(-c3c4ccccc4nc4ccccc34)nn2)c(=O)[nH]1,94%,102%,99.2%,97.7%,96.5%,84.7%,-57.4% (active),91.2%,90.9%,108%,74.6%,33.1%,98.6%,89.4%,98.2%,99.6%,106%,101%,85.6%,98.4%
COc1cc2cc(Oc3ccc(NC(=O)Nc4cccc(C(F)(F)F)c4)cc3)c(C)nc2cc1OCCN1CCOCC1,15.4%,57%,80.4%,50.8%,16.4%,33.9%,29.3%,15.8%,67.3%,35.5%,33.5%,11.6%,55%,57.9%,62%,55.8%,26.7%,73.7%,31%,34.3%
CC(=O)OC[C@H]1OC(Sc2sc(C(=O)c3ccc(C)cc3)c(N)c2-c2nc3ccccc3s2)[C@H](OC(C)=O)[C@@H](OC(C)=O)[C@@H]1OC(C)=O (stereo not given in full),56.1%,30.3%,81.3%,61.5%,43.7%,58.8%,82.1%,81.9%,47.4%,92.2%,42.1%,68.4%,43.9%,30%,53.5%,71%,73.6%,28.2%,79.3%,65.7%
COc1cc(/C=C/c2ccccc2)cc(OC)c1,86.6%,92%,114%,108%,106%,69.9%,84.1%,95.4%,97.9%,114%,94.3%,93%,105%,91%,118%,92.7%,95.7%,93.1%,103%,101%
O=[N+]([O-])c1ccc(Oc2nc(Nc3ccc(O[C@H]4CO[C@H]5[C@@H]4OC[C@@H]5O)c(Cl)c3)ncc2F)c(Cl)c1,25.7%,19.5%,29.9%,23.2%,22.7%,-7.77% (active),8.06% (active),40%,21.4%,33.3%,27.3%,22.2%,18.6%,26.8%,13.6%,31.6%,26.4%,19.5%,43.9%,23.9%
CC(=O)O.CN1[CH-]N(Cc2ccc(C#N)cc2)c2ccccc21.[Ag+],105%,103%,105%,108%,97.9%,116%,-89.1% (active),68%,103%,54%,111%,45.8%,102%,110%,117%,109%,110%,106%,81.2%,100%
O=C(Nc1ccc(F)cc1F)c1cc(F)ccc1O,-6.29% (active),4.02% (active),-6.69% (active),16.4%,7.51% (active),-29.9% (active),-6.24% (active),18%,13.3%,81.1%,21.9%,9.5% (active),-25.7% (active),10.8%,2.57% (active),15.8%,6.99% (active),17.1%,-8.33% (active),25.6%
COc1ccc(CN2c3ccccc3CCc3ccccc32)cc1F,38.7%,52.9%,57.6%,36.8%,6.64% (active),36.4%,-36% (active),21.2%,33.9%,-13.9% (active),8.55% (active),6.04% (active),84.3%,17.5%,17.8%,38.9%,11.7%,-16.2% (active),62%,-8.51% (active)
CC1=C([Se]CC(OC(=O)[C@@H](CSSC(C)(C)C)NC(=O)OC(C)(C)C)C(=O)NC(C)(C)C)C(=O)c2ccccc2C1=O (stereo not given in full),-63.7% (active),-56.8% (active),-73.6% (active),-51% (active),-52.1% (active),-72.2% (active),7.01% (active),1.99% (active),-93.8% (active),-84.7% (active),-98.7% (active),31.9%,-65.8% (active),-42.2% (active),-67.3% (active),-96.6% (active),-42.2% (active),-100% (active),-60% (active),-84.8% (active)
COc1cc(CCC[P+](c2ccccc2)(c2ccccc2)c2ccccc2)c(OC)c(OC)c1OC,77.9%,88.8%,83.3%,82.1%,82.2%,61.8%,71.9%,78.2%,75.3%,105%,79.6%,39.8%,53.7%,61.5%,54.2%,64.7%,82.5%,57.7%,60.7%,62%
